For some of these results: Results with a measured potency or affinity are listed apart.

What all share (design): scale not given: direction of the effect not stated beside the values
The target in experiment [1] is Protein translocase subunit SecA (Escherichia coli (strain K12)) (UniProt P10408). The experiment is described as follows: Assay to Identify E. coli SecA ATPase Inhibitors. Format: functional. The conditions noted are these: 30 µM.
Experiment [2] addresses T1, Ubiquitin-activating enzyme e1, putative (Leishmania donovani (strain BPK282A1)) (UniProt E9BSI1).
T1 sequence (whole entry): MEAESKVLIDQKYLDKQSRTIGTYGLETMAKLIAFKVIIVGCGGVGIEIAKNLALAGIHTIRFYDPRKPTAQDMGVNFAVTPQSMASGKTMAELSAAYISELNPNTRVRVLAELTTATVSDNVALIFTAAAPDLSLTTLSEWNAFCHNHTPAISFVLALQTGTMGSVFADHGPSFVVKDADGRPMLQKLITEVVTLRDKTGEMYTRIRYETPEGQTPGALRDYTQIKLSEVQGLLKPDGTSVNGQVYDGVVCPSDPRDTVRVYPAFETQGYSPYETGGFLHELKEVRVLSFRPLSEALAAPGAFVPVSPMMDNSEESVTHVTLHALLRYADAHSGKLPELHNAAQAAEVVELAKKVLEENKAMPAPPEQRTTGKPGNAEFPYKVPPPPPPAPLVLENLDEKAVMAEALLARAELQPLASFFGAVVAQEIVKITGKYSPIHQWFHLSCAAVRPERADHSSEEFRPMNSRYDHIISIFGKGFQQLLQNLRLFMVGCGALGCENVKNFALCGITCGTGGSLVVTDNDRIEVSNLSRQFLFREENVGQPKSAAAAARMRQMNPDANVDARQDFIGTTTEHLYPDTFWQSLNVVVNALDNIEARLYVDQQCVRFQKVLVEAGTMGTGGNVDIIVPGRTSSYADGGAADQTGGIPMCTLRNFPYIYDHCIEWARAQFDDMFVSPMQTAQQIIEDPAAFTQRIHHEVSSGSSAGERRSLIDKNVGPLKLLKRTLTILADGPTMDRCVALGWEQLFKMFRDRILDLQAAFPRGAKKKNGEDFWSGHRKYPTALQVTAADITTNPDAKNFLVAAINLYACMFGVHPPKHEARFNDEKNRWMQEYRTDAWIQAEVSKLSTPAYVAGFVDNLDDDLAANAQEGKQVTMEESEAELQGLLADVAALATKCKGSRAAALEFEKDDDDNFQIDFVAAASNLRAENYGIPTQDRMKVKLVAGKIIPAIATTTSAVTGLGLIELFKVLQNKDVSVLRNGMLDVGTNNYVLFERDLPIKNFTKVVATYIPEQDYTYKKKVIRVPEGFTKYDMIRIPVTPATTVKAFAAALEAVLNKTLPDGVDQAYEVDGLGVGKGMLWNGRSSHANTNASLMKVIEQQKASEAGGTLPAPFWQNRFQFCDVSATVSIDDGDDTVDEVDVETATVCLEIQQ
Description: Leishmania donovani Ubiquitin Activating Enzyme (LdE1). Format: functional. The conditions noted are these: 30 µM.

Experiment [3] addresses AMP-activated protein kinase, AMPK (Homo sapiens) (UniProt P54646+O43741+P54619+Q9UGJ0+Q9Y478+Q13131+Q9UGI9). Description: AMP-dependent Kinase enzyme assay. An in vitro enzyme assay that detects ADP turnover that is directly proportional to AMPK activity. This uses naive AMPK that is activated during the assay with MK-8722. The note with it: 30 µM. Format: functional.
Experiment [4] concerns the target Sialic acid-binding Ig-like lectin 9 (Homo sapiens) (UniProt Q9Y336). Description: Hs-Siglec9 ALPHAscreen SOP 20170721. The conditions noted are these: 10 µM.
In experiment [5] the test system is Trypanosoma cruzi. Description: Trypanosoma cruzi phosphomannomutase and mannose-1-phosphate guanylyltransferase assay. Format: functional. The conditions noted are these: 10 µM.
The target of experiment [6] is T2, Arginase-2, mitochondrial (Homo sapiens) (UniProt P78540).
T2 sequence (whole entry): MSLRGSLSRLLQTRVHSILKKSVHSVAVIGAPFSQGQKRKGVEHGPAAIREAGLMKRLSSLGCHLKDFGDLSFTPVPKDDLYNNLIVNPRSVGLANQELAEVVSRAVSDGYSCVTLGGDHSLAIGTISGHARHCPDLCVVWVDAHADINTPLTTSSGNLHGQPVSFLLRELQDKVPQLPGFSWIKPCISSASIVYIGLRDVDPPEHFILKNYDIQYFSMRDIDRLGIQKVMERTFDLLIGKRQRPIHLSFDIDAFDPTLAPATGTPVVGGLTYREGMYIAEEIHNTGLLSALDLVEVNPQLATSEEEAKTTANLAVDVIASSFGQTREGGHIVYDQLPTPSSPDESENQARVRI
Description: in vitro enzyme assay to detect the production of urea directly proportional to the activity of Arginase II. Further: in the data most compounds retested in dose-response had high values. Format: functional. The note with it: 33.3 µM.

Experiment [7] has as its target T3, Proteasome subunit beta (Trypanosoma cruzi) (UniProt O96673).
T3 sequence (whole entry): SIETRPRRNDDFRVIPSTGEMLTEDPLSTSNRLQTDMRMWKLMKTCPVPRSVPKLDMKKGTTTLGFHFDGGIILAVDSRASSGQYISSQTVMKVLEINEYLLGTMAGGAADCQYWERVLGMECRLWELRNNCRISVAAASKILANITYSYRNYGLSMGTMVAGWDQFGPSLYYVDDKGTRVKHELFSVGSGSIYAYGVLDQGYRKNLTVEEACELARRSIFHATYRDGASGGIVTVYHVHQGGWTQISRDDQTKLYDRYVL
The experiment is described as follows: Trypanosoma cruzi proteasome chymotrypsin-like activity (TcProtChymo) assay. Further: in the data most compounds retested in dose-response had high values. The note with it: 9.37 µM. Format: functional.

For experiment [8], the species on record is Homo sapiens. Description: To identify inhibition of the IFN signalling (Jak-Stat) pathway via expression of an eGFP reporter gene under the control of an IFN-stimulated response element (ISRE) containing MxA promoter. Format: functional. The note with it: 30 µM. (In general: A reporter such as luciferase makes a cellular process visible.)
The target in experiment [9] is T4, Tyrosyl-tRNA synthetase, putative (Trypanosoma cruzi (strain CL Brener)) (UniProt Q4DSP6).
T4 sequence (whole entry): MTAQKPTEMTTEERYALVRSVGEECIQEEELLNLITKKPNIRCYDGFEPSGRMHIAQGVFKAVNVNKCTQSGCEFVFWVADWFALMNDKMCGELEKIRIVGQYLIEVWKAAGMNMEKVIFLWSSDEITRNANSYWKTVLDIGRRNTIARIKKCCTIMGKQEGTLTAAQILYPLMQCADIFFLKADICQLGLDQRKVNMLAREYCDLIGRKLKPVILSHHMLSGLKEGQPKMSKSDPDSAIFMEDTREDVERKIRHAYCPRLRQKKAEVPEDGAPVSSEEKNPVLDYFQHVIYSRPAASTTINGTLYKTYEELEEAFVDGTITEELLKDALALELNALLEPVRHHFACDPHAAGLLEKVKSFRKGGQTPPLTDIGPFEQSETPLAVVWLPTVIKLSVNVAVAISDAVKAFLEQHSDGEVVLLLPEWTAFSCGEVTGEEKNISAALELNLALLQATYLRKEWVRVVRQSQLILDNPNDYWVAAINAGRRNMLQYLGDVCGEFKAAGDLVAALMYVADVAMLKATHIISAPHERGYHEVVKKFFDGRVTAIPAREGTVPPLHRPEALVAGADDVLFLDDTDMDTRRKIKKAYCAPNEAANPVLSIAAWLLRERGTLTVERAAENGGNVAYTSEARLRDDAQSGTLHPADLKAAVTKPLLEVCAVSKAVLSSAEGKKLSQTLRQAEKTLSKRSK
Description: Trypanosoma cruzi tyrosyl tRNA synthetase (TcYRS) _High Tyrosine SOP. Further: in the data most compounds retested in dose-response had high values. Format: functional. The conditions noted are these: 30 µM.

For experiment [10], the target named is T4, Tyrosyl-tRNA synthetase, putative (Trypanosoma cruzi (strain CL Brener)). Description: Trypanosoma cruzi tyrosyl tRNA synthetase (TcYRS) SOP. Format: functional. The conditions noted are these: 30 µM.
Experiment [11] deals with Chromo domain-containing protein 1 (Saccharomyces cerevisiae (strain ATCC 204508 / S288c) (Baker's yeast)) (UniProt P32657). The experiment is described as follows: ScCHD-1 Enzyme Inhibition Assay. Further: in the data most compounds retested in dose-response had high values. Format: functional. The note with it: 30 µM.
Sequence of Chromo domain-containing protein 1 (Saccharomyces cerevisiae (strain ATCC 204508 / S288c) (Baker's yeast)) (P32657 whole entry, the tested form may be a part): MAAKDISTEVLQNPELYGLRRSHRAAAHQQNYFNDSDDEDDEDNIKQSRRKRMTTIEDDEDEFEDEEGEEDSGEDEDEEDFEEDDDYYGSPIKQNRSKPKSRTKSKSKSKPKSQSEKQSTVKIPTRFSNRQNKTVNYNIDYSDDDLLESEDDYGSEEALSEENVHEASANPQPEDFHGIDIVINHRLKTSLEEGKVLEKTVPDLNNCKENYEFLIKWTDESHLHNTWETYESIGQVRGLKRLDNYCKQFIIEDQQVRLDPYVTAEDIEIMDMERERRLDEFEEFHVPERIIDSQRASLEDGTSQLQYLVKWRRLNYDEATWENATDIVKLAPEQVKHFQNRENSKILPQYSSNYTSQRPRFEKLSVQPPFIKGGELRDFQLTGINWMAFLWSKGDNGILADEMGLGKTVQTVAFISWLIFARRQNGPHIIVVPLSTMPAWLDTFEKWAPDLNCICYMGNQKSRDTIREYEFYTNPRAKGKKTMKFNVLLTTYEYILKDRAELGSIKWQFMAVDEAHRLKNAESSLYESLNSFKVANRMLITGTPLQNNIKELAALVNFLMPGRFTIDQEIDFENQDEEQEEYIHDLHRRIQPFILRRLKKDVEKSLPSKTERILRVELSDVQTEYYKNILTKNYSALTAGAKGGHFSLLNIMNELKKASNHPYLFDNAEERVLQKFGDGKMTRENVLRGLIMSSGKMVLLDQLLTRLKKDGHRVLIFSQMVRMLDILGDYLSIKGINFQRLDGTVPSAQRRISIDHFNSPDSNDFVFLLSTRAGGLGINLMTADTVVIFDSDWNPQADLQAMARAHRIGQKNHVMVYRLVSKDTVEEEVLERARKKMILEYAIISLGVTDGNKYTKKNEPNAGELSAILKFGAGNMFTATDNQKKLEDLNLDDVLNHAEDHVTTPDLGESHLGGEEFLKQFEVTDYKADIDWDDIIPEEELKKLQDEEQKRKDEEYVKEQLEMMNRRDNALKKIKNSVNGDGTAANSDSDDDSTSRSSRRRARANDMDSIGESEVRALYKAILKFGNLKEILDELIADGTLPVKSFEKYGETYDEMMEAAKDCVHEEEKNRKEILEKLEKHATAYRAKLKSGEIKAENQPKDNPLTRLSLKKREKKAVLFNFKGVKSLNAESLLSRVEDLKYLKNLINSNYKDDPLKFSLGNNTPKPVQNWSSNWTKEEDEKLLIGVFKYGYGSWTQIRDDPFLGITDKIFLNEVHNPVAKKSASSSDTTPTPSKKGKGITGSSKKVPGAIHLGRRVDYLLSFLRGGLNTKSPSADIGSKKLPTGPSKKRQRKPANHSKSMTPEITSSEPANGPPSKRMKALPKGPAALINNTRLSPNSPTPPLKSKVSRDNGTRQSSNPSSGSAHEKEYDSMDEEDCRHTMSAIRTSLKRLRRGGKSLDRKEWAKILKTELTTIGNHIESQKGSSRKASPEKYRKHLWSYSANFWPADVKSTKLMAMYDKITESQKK

Sequence of Protein translocase subunit SecA (Escherichia coli (strain K12)) (P10408 whole entry): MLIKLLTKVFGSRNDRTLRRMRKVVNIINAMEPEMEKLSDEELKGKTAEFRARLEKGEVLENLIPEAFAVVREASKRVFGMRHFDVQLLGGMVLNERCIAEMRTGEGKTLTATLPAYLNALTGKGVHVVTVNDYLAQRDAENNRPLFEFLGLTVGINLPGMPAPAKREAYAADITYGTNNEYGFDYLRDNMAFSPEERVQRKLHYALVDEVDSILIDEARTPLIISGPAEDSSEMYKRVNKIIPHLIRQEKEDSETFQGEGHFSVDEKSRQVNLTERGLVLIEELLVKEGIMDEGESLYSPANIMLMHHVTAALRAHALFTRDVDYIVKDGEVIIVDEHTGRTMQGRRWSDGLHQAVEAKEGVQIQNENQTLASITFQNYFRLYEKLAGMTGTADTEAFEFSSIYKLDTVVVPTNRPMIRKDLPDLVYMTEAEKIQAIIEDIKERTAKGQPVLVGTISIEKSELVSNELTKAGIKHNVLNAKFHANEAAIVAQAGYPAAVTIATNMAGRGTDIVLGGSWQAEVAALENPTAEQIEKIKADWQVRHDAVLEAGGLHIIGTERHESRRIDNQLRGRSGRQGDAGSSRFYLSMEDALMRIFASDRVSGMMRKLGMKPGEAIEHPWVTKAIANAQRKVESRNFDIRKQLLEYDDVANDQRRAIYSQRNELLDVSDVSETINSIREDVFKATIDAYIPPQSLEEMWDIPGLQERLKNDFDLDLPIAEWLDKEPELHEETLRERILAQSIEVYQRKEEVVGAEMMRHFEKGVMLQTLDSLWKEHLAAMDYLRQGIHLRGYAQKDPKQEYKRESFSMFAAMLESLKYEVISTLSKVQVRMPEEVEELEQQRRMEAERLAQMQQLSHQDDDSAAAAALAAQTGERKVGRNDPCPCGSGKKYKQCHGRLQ
Sequence of Sialic acid-binding Ig-like lectin 9 (Homo sapiens) (Q9Y336 whole entry): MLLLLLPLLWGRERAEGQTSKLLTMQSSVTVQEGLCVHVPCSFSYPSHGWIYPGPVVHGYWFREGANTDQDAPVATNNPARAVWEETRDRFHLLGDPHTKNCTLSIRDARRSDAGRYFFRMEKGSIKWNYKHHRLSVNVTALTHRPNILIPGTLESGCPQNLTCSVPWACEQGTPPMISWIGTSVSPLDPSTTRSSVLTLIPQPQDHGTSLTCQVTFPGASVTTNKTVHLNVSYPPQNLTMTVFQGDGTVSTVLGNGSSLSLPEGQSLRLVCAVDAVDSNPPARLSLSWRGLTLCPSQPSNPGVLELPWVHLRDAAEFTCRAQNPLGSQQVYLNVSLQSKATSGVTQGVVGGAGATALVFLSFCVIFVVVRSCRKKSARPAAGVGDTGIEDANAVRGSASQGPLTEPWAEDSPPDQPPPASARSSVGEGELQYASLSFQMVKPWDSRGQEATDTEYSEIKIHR

On to `CN1C(=O)C(C)(C)COc2cc(NS(=O)(=O)c3ccccc3)ccc21`, for which the Percent Effect in experiment [1] is -2.86%; in [2], 8.22%; in experiment [3] it was -14%; in experiment [4] it was 10.6%; in [5], -0.979%; in [6], 2.27%. The Percent Effect is 14.2% in experiment [7]; 46.6% in [8]; -8.6% in experiment [9]; 12.5% in experiment [10]; -7.69% in experiment [11].

For the compound `CCc1ccc(C2CCCCCN2Cc2nc(CCOC)no2)o1` (stereo unspecified), the Percent Effect in [1] was -1.49%; in experiment [2], 2.6%; in experiment [3], 3.4%; in experiment [4] it was 5.24%; in [5], 3.05%; in experiment [6], -9.65%. Also, the Percent Effect in experiment [7] is 16.5%; in experiment [8], 19.7%; in experiment [9], -14%; in [10] it was -18.5%; in experiment [11] it was -9.18%.

For `CC(C)N(C)S(=O)(=O)N(C)Cc1ccc2c(c1)OCO2`, the Percent Effect in [1] was -6.28%; in experiment [2], 15.6%; in experiment [3] it was -11.7%; in experiment [4] it was 5.6%; in [5], 10.5%; in experiment [6] it was 2.49%. For the same compound, the Percent Effect was 12.7% in experiment [7]; 13.3% in experiment [8]; 5.83% in experiment [9]; 21.9% in [10]; -8.74% in experiment [11].

For `O=C(c1ccc(F)cc1)N1C[C@H]2CCC[C@@]2(COCc2ccccn2)C1`, the Percent Effect in [1] was -4.13%; in experiment [2], 8.11%; in [3] it was -4.94%; in experiment [4], 1.62%; in experiment [5], 2.44%; in [6], 7.96%. In addition, the Percent Effect in experiment [7] is 22%; in experiment [8], -12.1%; in experiment [9] it was 3.24%; in [10], 17.9%; in experiment [11] it was 1.95%.

As for `CN(C)c1cncc(C2CCN(CCO)CC2)n1`, the Percent Effect was -3.32% in [1]; 12.2% in [2]; 5.42% in [3]; -1.62% in [4]; -2.96% in experiment [5]; -3.94% in [6]. Besides, the Percent Effect in [7] was 8.74%; in experiment [8], 8.75%; in experiment [9] it was 7.53%; in experiment [10], 16.9%; in experiment [11] it was -15.7%.

Consider `Fc1cnc(N2C[C@H]3CCC[C@@]3(COc3ccccn3)C2)nc1`, for which the Percent Effect in [1] was -1.64%; in experiment [2], 1.33%; in experiment [3], 6.16%; in experiment [4] it was 4.78%; in experiment [5], -3.93%; in experiment [6] it was -1.94%. Moreover, the Percent Effect in [7] was 10.5%; in experiment [8], -10.5%; in experiment [9], 5.29%; in experiment [10], 2.56%; in experiment [11] it was -5.06%.

For `O=S(=O)(Cc1ccccc1F)NCCN1CCOCC1`, the Percent Effect in experiment [1] was -4.08%; in experiment [2], 8%; in [3], -0.989%; in [4], -5.08%; in experiment [5], -3.02%; in experiment [6], -1.04%. Besides, the Percent Effect in experiment [7] is 12.6%; in experiment [8] it was -12.7%; in [9], -1.64%; in [10], 6.17%; in [11] it was -1.76%.

In the case of `Cc1nc(CNC(=O)Cn2nc(-c3ccc(F)cc3)oc2=O)cs1`, the Percent Effect in experiment [1] was -2.4%; in experiment [2], 15.8%; in [3], 10.4%; in experiment [4], 6.52%; in experiment [5], -1.32%; in experiment [6], -4.21%. Moreover, the Percent Effect in [7] is 3.17%; in experiment [8], 8.37%; in experiment [9], 7.35%; in experiment [10], 12.2%; in [11], -5.84%.

With `COCCN1CCC(NCc2cccnc2)C1` (stereo unspecified), the Percent Effect in experiment [1] was -5.87%; in experiment [2], -2.6%; in experiment [3] it was -0.869%; in [4], -1.42%; in experiment [5], -5.06%; in experiment [6], 2.49%. Besides, the Percent Effect in [7] was 5.74%; in experiment [8], 16.6%; in [9] it was 1.94%; in experiment [10] it was -4.88%; in [11], -3.65%.

Turning to `Cc1nc(CNCC2CCCN2c2cccnn2)no1` (stereo unspecified), the Percent Effect in [1] was -3.3%; in [2] it was -13%; in [3] it was -11.2%; in experiment [4] it was -6.04%; in [5], 8.32%; in experiment [6], -6.53%. In addition, the Percent Effect is 15.6% in experiment [7]; -2.13% in experiment [8]; 9.52% in experiment [9]; 14.1% in [10]; -23.1% in experiment [11].

Consider `Cc1cc(C(F)(F)F)c2c(C3CCN(S(=O)(=O)N(C)C)CC3)noc2n1`, for which the Percent Effect was -2.53% in [1]; 12.2% in experiment [2]; 6.65% in [3]; 11.8% in experiment [4]; -0.395% in experiment [5]; 1.62% in experiment [6]. In addition, the Percent Effect in experiment [7] is 6.55%; in [8], 3.27%; in experiment [9], 6.45%; in [10], 16.9%; in experiment [11], -15.2%.

The values are drawn from ChEMBL document CHEMBL3988442, “University of Dundee, Small-Polar-MMV Screening Library” (2021).
